Assay results: article PMC4552634, “A New Set of Chemical Starting Points with Plasmodium falciparum Transmission-Blocking Potential for Antimalarial Drug Discovery” (PLoS ONE, 2015)
Hit rate of the full screen: of about 13,000 compounds, about 3,200 (25%) showed an effect of 50% or more. The list shows a part of the results.

Tested on: P. falciparum stage V gametocytes
Set-up: BacTiter-Glo ATP luminescence viability of purified stage V gametocytes in 384-well plates, per cent inhibition versus DMSO
Details: 48 h, 5 µM; inhibitor

| Compound | % Inhibition |
| --- | --- |
| NC(N)=NC(=O)Nc1cc(Cl)c(F)c(Cl)c1 [TCMDC-137512] | -14.8% |
| N=C(N)c1ccc2nc(SCc3ccccc3)[nH]c2c1 [TCMDC-131872] | 24.07% |
| O=S(=O)(NCCN1CCCC1)c1ccc(-c2ccc(CNCc3ccc(F)cc3)cc2)cc1F [TCMDC-132287] | 42.7% |
| FC(F)(F)c1ccc2[nH]c(-c3ccc(-c4ccc(CN5CCN(c6ccncc6)CC5)cc4)s3)nc2c1.O=C(O)C(F)(F)F [TCMDC-132920] | -8.718% |
| CCCCOc1ccc(C(=O)C(CCC(CNC(C)(C)C)C(=O)c2ccc(OCCCC)cc2)CNC(C)(C)C)cc1 (centres unmarked) [TCMDC-124120] | 110.6% |
| COc1ccc(Br)cc1/C=C/C(=O)Nc1cccc(C2CCN(C)CC2)c1 [TCMDC-133709] | 17.69% |
| CCCCC(=O)NC(c1cccs1)c1cc(Cl)c2cccnc2c1O (stereo not drawn) [TCMDC-123653] | 45.79% |
| COc1cccc(CNC(=O)[C@H]2CNCCN2C(=O)CCCc2ccccc2)c1 [TCMDC-141271] | 37.6% |
| COc1cc(OC)cc(-c2nnc(Sc3ccc(C#N)c([N+](=O)[O-])c3)n2C)c1 [TCMDC-135576] | 42.48% |
| Cc1ccc(Oc2ccc(NC(=O)CNc3ccccc3N3CCCC3=O)cc2)cc1 [TCMDC-125245] | -23.96% |
| COc1cc2c(cc1NC(=O)CN1CCN(C(=O)c3ccco3)CC1)oc1ccccc12 [TCMDC-123712] | 37.25% |
| Cc1ccc(CNC(=O)[C@H](CCCN)Nc2cc(C)nc(Nc3ccccc3)n2)cc1 [TCMDC-134744] | 61.85% |
| O=C(Nc1ccc(Cl)cc1)Nc1cccc(-c2cccc(-c3nc4ccccc4[nH]3)c2)c1 [TCMDC-133178] | -4.164% |
| Cc1ccc(Nc2nc(C)cc(NC3CCN(C)CC3)n2)cc1 [TCMDC-133997] | 39.13% |
| CCN(CC)CCN(Cc1ccc(-c2ccc(C(F)(F)F)cc2)cc1)C(=O)Cn1c(CCc2ccc(F)c(F)c2F)nc(=O)c2cccnc21 [TCMDC-141002] | 20.31% |
| COc1ccc(F)cc1-c1csc(N(c2ccc(F)cc2)C2CCNCC2)n1 [TCMDC-136652] | 68.19% |
| Cc1cc(N2CCCC2)nc(Nc2ccc(NC(=O)C(C)C)cc2)n1 [TCMDC-124970] | -2.67% |
| Cc1ccc(NC(=O)c2cccc(CN3CCCN(Cc4cccc(O)c4)CC3)c2)cc1F [TCMDC-135959] | -11.31% |
| c1ccc(-c2nc(NCCCn3ccnc3)cc(-c3ccncc3)n2)cc1 [TCMDC-125417] | 49.28% |
| CCCCN(CCCC)C(=N)c1cccc2c1CCCC2 [TCMDC-131553] | 17.3% |
| N#Cc1ccc(-c2ccc(C(=O)NC3CCN(CCN4CCC(c5cn(CCO)c6ccccc56)CC4)CC3)cc2)cc1 [TCMDC-138858] | -15.2% |
| C=CCc1cccc(OC)c1OCCCON1C(N)=NC(N)=NC1(C)C [TCMDC-131337] | -10.44% |

| Compound | % Inhibition |
| --- | --- |
| CC(C)c1ccc(CN2CCC(NC(=O)c3ccc(-c4cccc(Cl)c4)s3)CC2)cc1 [TCMDC-134347] | -17.88% |
| CC(C)(C)c1ccc2oc(=O)n(C3CCN(C(=O)c4ccc([N+](=O)[O-])o4)CC3)c2c1 [TCMDC-124798] | 106.6% |
| CC(C)CN(Cc1c(O)ccc2[nH]c(-c3ccc(F)cc3F)nc12)CC(C)C [TCMDC-136358] | -65.39% |
| COc1cc(C(=O)N2CCOC(CCN3CCC(c4ccc(Cl)cc4)CC3)(c3ccc(Cl)c(Cl)c3)C2)cc(OC)c1OC (stereo not drawn) [TCMDC-135566] | -3.164% |
| Cc1[nH]c(C)c(-c2ccc(Oc3cccc(Cl)c3)cc2)c(=O)c1Cl [TCMDC-137395] | 75.57% |
| COc1cccc(O)c1CNCC(O)c1cccc(C(F)(F)F)c1 (stereo not drawn) [TCMDC-140396] | -36.87% |
| O=C(Nc1nc2cc(S(=O)(=O)NCCc3ccc(F)cc3)ccc2n1CCCn1ccnc1)c1ccc(Cl)cc1 [TCMDC-141626] | 16.98% |
| CCC(C)(C)n1c(C)cc2c3c(N)nc(N)nc3ccc21 [TCMDC-137307] | 10.01% |
| COc1ccc2nc(SC(C)C(=O)c3c[nH]c4ccccc34)[nH]c2c1 (centres unmarked) [TCMDC-125034] | 61.61% |
| Cc1cccc2nc(-c3ccc(-c4ccc(C(=O)NCCN5CCCC5)cc4)cc3)[nH]c12 [TCMDC-132320] | 6.886% |
| CN1CCN(CC(O)CNC(=O)Nc2ccc(Cl)cc2)CC1 (stereo not drawn) [TCMDC-134633] | 21.11% |
| NC1=NC(CCc2ccccc2)N(c2ccccc2)C(N)=N1 (centres unmarked) [TCMDC-131292] | 10.89% |
| NS(=O)(=O)c1ccc(CNC(=O)c2cnc3c(O)cccc3c2Nc2cccc(NC(=O)c3ccc(Cl)c(Cl)c3)c2)cc1.O=C(O)C(F)(F)F [TCMDC-139608] | 34.02% |
| CCOc1cc(CC)ccc1C1CCN(CCCCNC(=O)c2ccc(NC(=O)c3ccc(C#N)cc3)cc2)CC1 [TCMDC-138662] | 87.14% |
| CCNc1cc(C(=O)N[C@@H](Cc2ccccc2)[C@H](O)CN[C@H](C)c2ccccc2)cc(N2CCCC2=O)c1 [TCMDC-138822] | 64.41% |
| CN1CCN(CC(=O)Nc2ccc(-c3ccc(-c4nc5ccccc5[nH]4)cc3)cc2)CC1 [TCMDC-136979] | -9.366% |
| Cc1cc(NC(c2ccc(Cl)cc2)c2ccc3cccnc3c2O)no1 (stereo not drawn) [TCMDC-123828] | 23.63% |
| O=C(Nc1cccnc1)c1cn(-c2ccccc2)nc1-c1cccs1 [TCMDC-124055] | -11.35% |
| O=C(Nc1cc(C(F)(F)F)cc(C(F)(F)F)c1)c1cccc([N+](=O)[O-])c1 [TCMDC-123503] | -13.95% |
| N#Cc1ccc2c(c1)CCN(CCC1CCC(NC(=O)/C=C/c3ccc4ccccc4c3)CC1)CC2 (stereo not drawn) [TCMDC-139779] | -26.43% |
| CC(C)Sc1nc(-c2ccccc2)nc2c1COC(C)(C)C2 [TCMDC-125132] | -39.31% |
| O=C(Nc1cc(C(F)(F)F)cc(C(F)(F)F)c1)N1CCC(CN2CCC(c3c[nH]c4ccccc34)CC2)CC1 [TCMDC-140192] | -4.081% |
